From PubChem BioAssay come the findings set out here.

The nature of assay [1]: stimulators of insulin release from INS-1E, primary screen, cell-based, 5 mM glucose, NPC library (AID 1117329;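 active means compound raises insulin release from rat beta cells at 5 mM glucose, no numeric limit stated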). Conditions: rat INS-1E insulin secretion, at 10 µM, stronger effect = higher value.
The nature of assay [2]: growth inhibition of GSK3B-pretreated HCT116 cells – cell-based, CellTiter-Glo, 0.2 to 20 µM (AID 1117336;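 active means compounds lowering colon cancer cell viability after pretreatment blocking the GSK3B kinase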). As to conditions: HCT116 viability after GSK3B inhibitor, at 20 µM, stronger effect = higher value. In general terms: Cellular ATP, detected with luciferase, serves as a proxy for viable cell number.
Assay [3] can be described thus: inhibition of endothelial tube formation, primary screen, imaging, VEGF stimulated, CD31 staining, tube area, NPC library (AID 1117340;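 active means compound that reduces growth-factor-driven endothelial tube area in a mixed cell culture, no cutoff stated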). As to conditions: VEGF-stimulated ADSC/ECFC co-culture, at 10 µM, stronger effect = higher value.
A short description of assay [4]: GLP1 release stimulators, primary, NCI-H716, NPC library (AID 1117341;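 active means compound raises GLP1 secretion from the human gut endocrine cells, with no numeric limit stated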). As to conditions: NCI-H716 cells, at 10 µM, stronger effect = higher value.
A short description of assay [5]: HCT116 colon cancer cell growth inhibition, primary screen, CellTiter-Glo luminescence, NPC library (AID 1117342;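 active means compounds that lower survival of HCT116 colon cancer cells in the luminescence readout, no numeric limit stated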). Conditions: at 20 µM (top of the series).
The nature of assay [6]: reduced SW480 viability measured with CellTiter-Glo, NPC library, primary (AID 1117343). As to conditions: CellTiter-Glo luminescence; at 20 µM (top of the series).
The nature of assay [7]: NPC library primary testing for decreased DLD-1 cell viability via CellTiter-Glo (AID 1117346;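 active means compounds that lower survival of DLD-1 colon cancer cells in the luminescence readout, no cutoff given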). As to conditions: DLD-1 viability, CellTiter-Glo luminescence; at 20 µM (top of the series).
The target of assay [8] is 6-phosphogluconate dehydrogenase, decarboxylating (Homo sapiens) (UniProt P52209). In words: inhibition of human phosphogluconate dehydrogenase – biochemical, recombinant enzyme, NADPH absorbance, primary screen (AID 1159550;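 active means at least 20% inhibition of 6-phosphogluconate dehydrogenase activity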). Conditions: recombinant 6PGD, NADPH absorbance 341 nm; at 10 µM; stronger effect = higher value.
6-phosphogluconate dehydrogenase, decarboxylating (Homo sapiens), sequence (P52209 whole entry, looked up): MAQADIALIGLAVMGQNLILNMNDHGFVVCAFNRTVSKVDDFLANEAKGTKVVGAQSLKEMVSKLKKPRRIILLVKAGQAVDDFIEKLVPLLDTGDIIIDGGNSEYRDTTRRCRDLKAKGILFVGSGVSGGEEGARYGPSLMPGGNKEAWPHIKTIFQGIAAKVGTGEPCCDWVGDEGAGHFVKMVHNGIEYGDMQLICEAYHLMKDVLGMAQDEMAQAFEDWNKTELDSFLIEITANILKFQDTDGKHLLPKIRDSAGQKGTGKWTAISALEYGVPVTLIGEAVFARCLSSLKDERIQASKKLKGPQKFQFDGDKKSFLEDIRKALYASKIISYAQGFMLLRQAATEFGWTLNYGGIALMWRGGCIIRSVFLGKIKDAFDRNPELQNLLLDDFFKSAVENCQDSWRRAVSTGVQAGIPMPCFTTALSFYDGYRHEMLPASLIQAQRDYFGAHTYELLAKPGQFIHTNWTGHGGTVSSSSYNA

A number with no mark means an inactive call. Active and inactive are the calls of the source.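 How the source made its calls, unless noted: active means compounds that lower viability of the colon cancer cells in the luminescence readout, with no numeric limit stated; inactive means the rest.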

Take `CCOC(=O)n1ccn(C)c1=S`: the insulin secretion stimulation in assay [1] is 0.6%. Also, in assay [2], the viability decrease is -40.3%. For the same molecule, in assay [3], the tube area decrease is 10.6%. For the same molecule, in assay [4], the GLP1 secretion stimulation was 0.3%. For the same molecule, in assay [5], the inhibition of viability is -5.63%. In addition, the viability decrease (inhibition) is 6.5% in assay [6] and 5.3% in assay [7]. Further, the inhibition in assay [8] is 2.95%.

`O=C(COc1ccc(Cl)cc1)N1CCN(Cc2ccc3c(c2)OCO3)CC1`: the insulin secretion stimulation in assay [1] was 2.3%. Further, the viability decrease in assay [2] was 54% (active). For the same molecule, the tube area decrease in assay [3] is 3.4%. Also, the GLP1 secretion stimulation in assay [4] was 0.1%. For the same molecule, the inhibition of viability in assay [5] is 53.7% (active). The viability decrease (inhibition) in assay [6] was 56.1% (active); in assay [7] it was 52.6% (active). In addition, the inhibition in assay [8] was 11.5%.

In the case of `CCN1CCCC(OC(=O)C(c2ccccc2)c2ccccc2)C1` (stereo unspecified), the insulin secretion stimulation in assay [1] is 133% (active). The viability decrease in assay [2] is 3.4%. The tube area decrease in assay [3] was 18.5%. Also, in assay [4], the GLP1 secretion stimulation was 1.3%. The inhibition of viability in assay [5] is 68.8% (active). For the same molecule, the viability decrease (inhibition) is 71.6% (active) in assay [6] and 46.5% in assay [7]. Also, the inhibition in assay [8] is -9.18%.

With `Nc1ccc(S(=O)(=O)Nc2ccc(Cl)nn2)cc1`, the insulin secretion stimulation in assay [1] was 1%. The viability decrease in assay [2] is 6.1%. Also, the tube area decrease in assay [3] was 12.6%. Further, in assay [4], the GLP1 secretion stimulation was -1.5%. Moreover, in assay [5], the inhibition of viability is -6.17%. Also, the viability decrease (inhibition) was 15.5% in assay [6] and 0.7% in assay [7]. Also, the inhibition in assay [8] is 10.1%.

As to `Nc1ccc(S(=O)(=O)Nc2ccccn2)cc1`, the insulin secretion stimulation in assay [1] was -2.8%. The viability decrease in assay [2] was -1.3%. Moreover, the tube area decrease in assay [3] is 7.9%. Besides, in assay [4], the GLP1 secretion stimulation was -3.8%. Also, the inhibition of viability in assay [5] was -12%. In addition, the viability decrease (inhibition) in assay [6] was 17.6%; in assay [7] it was -7.25%. Further, in assay [8], the inhibition was 4.06%.

On to `CN(C)C(=O)Oc1cccc([N+](C)(C)C)c1`, for which the insulin secretion stimulation in assay [1] is -0.9%. The viability decrease in assay [2] is 10%. For the same molecule, the tube area decrease in assay [3] was -12.9% (active). The GLP1 secretion stimulation in assay [4] was 1.3%. Further, the inhibition of viability in assay [5] is 2.9%. In addition, the viability decrease (inhibition) in assay [6] was -16.1%; in assay [7], -5.8%. For the same molecule, in assay [8], the inhibition is -2.26%.

For the molecule `Cn1c(=O)c2c(ncn2CC(O)CO)n(C)c1=O` (stereo unspecified), in assay [1], the insulin secretion stimulation is 1.1%. Also, the viability decrease in assay [2] was -2.9%. Besides, the tube area decrease in assay [3] was -11.6%. The GLP1 secretion stimulation in assay [4] is -0.3%. Also, in assay [5], the inhibition of viability was 7.4%. In addition, the viability decrease (inhibition) was 12.3% in assay [6] and 5.3% in assay [7]. Moreover, the inhibition in assay [8] was -4.2%.

As to `COC(=O)[C@@H]1[C@H]2C[C@H]3c4[nH]c5ccccc5c4CCN3C[C@@H]2CC[C@@H]1O`, in assay [1], the insulin secretion stimulation is 1.1%. Moreover, the viability decrease in assay [2] was -73.5%. In addition, the tube area decrease in assay [3] was 10.7%. In addition, the GLP1 secretion stimulation in assay [4] was -0.7%. In addition, the inhibition of viability in assay [5] was 13.8%. For the same molecule, the viability decrease (inhibition) in assay [6] was 18.3%; in assay [7] it was -9.4%. In addition, the inhibition in assay [8] was 2.13%.

For `CC(=O)Nc1c(I)cc(I)c(C(=O)O)c1I`, the insulin secretion stimulation in assay [1] was 0.6%. For the same molecule, the viability decrease in assay [2] is -43.4%. Moreover, the tube area decrease in assay [3] is 34.2%. Further, in assay [4], the GLP1 secretion stimulation is 0.7%. Besides, the inhibition of viability in assay [5] was 4.5%. The viability decrease (inhibition) is -4.3% in assay [6] and 0.1% in assay [7]. Moreover, the inhibition in assay [8] was -3.44%.

In the case of `O=c1oc2c(O)c(O)cc3c(=O)oc4c(O)c(O)cc1c4c23`, the insulin secretion stimulation in assay [1] is -0.1%. In addition, the viability decrease in assay [2] is 24.7%. In addition, the tube area decrease in assay [3] is 58% (active). For the same molecule, the GLP1 secretion stimulation in assay [4] was -2.3%. Also, the inhibition of viability in assay [5] is 19.7%. The viability decrease (inhibition) in assay [6] was 75.1% (active); in assay [7], 30.7%. In assay [8], the inhibition is -6.65%.

As to `O=C(Cn1ccnc1[N+](=O)[O-])NCCO`, in assay [1], the insulin secretion stimulation was 2.3%. Further, the viability decrease in assay [2] was -1.8%. For the same molecule, in assay [3], the tube area decrease was 2.6%. Also, the GLP1 secretion stimulation in assay [4] was -2.9%. In assay [5], the inhibition of viability was 19.2%. Further, the viability decrease (inhibition) is 6.3% in assay [6] and -0.6% in assay [7]. Also, the inhibition in assay [8] was -6.85%.

Turning to `Oc1ccc(Cl)cc1Cc1cc(Cl)ccc1O`, the insulin secretion stimulation in assay [1] was -0.9%. Moreover, in assay [2], the viability decrease was 100% (active). For the same molecule, the tube area decrease in assay [3] was 109% (active). The GLP1 secretion stimulation in assay [4] is 30.9% (active). The inhibition of viability in assay [5] is 102% (active). The viability decrease (inhibition) is -50.4% (active) in assay [6] and 105% (active) in assay [7]. For the same molecule, the inhibition in assay [8] is -8.92%.

For `N[C@@H](CCC(=O)N[C@@H](CS)C(=O)NCC(=O)O)C(=O)O`, the insulin secretion stimulation in assay [1] is -0.3%. Further, the viability decrease in assay [2] was -46.1%. In addition, the tube area decrease in assay [3] was 16.9%. Further, the GLP1 secretion stimulation in assay [4] is -3.8%. For the same molecule, in assay [5], the inhibition of viability is 5.53%. Besides, the viability decrease (inhibition) in assay [6] is 8.1%; in assay [7], -4.3%. Besides, the inhibition in assay [8] was 0.532%.

With `CCn1cc(C(=O)O)c(=O)c2cc(F)c(N3CCNCC3)nc21`, the insulin secretion stimulation in assay [1] was -0.1%. In addition, the viability decrease in assay [2] was 5.9%. Also, the tube area decrease in assay [3] was 2.1%. Also, the GLP1 secretion stimulation in assay [4] was -2.8%. Also, the inhibition of viability in assay [5] is -6.97%. The figures for the viability decrease (inhibition) in assay [6] and in assay [7] were -275% and -18.4%, respectively. Also, the inhibition in assay [8] is -18.3%.

Turning to `Fc1ccc(C(c2ccc(F)cc2)N2CCN(C/C=C/c3ccccc3)CC2)cc1`, the insulin secretion stimulation in assay [1] is 2.65%. Further, the viability decrease in assay [2] was 108% (active). In assay [3], the tube area decrease was 21.4%. In addition, the GLP1 secretion stimulation in assay [4] was 0.7%. Also, the inhibition of viability in assay [5] was 107% (active). Also, the viability decrease (inhibition) in assay [6] was 125% (active); in assay [7] it was 99.7% (active). The inhibition in assay [8] was 16.5%.

Turning to `O=C(O)c1cn(-c2ccc(F)cc2)c2cc(N3CCNCC3)c(F)cc2c1=O`, the insulin secretion stimulation in assay [1] was 0.8%. The viability decrease in assay [2] was 28.3%. The tube area decrease in assay [3] was -4.3%. Further, in assay [4], the GLP1 secretion stimulation was -2.6%. In assay [5], the inhibition of viability is 29.7%. Also, the values for the viability decrease (inhibition) in assay [6] and in assay [7] were -14.9% and -10.5%, respectively. Further, the inhibition in assay [8] is 0.148%.

`CN1CCC(=C2c3ccccc3Sc3ccccc32)CC1`: the insulin secretion stimulation in assay [1] is 28.8% (active). For the same molecule, in assay [2], the viability decrease is 77.2% (active). The tube area decrease in assay [3] was 51.9% (active). Also, in assay [4], the GLP1 secretion stimulation was -3.3%. Moreover, the inhibition of viability in assay [5] was 36.4%. In addition, the results for the viability decrease (inhibition) in assay [6] and in assay [7] were 80.2% (active) and 23.6%, respectively. Also, the inhibition in assay [8] is 13.2%.

One may read the inhibition as the relative decrease from the control value, in per cent.
